Source: PubChem (National Center for Advancing Translational Sciences (NCATS))
The list is not random: actives were taken first. Their share in the collection is about 0.52%.
Vif-A3F inh = inhibitors of Vif-A3F interaction | HeLa A3F-eYFP + Vif (tagged APOBEC3F with the HIV-1 protein that degrades it), YFP fluorescence increase | Potency, µM (titrated, usually from 46.1 µM), inactives show at the top dose activity, negative = active | hit rate 0.2% among 390,000; also: potency is read from the fitted curve at half-maximal effect; % of control where 0% means no effect; nearly all actives have a fitted effect of over 65% in size
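HeLa cells stably expressing A3F-eYFP plus Vif, plated and incubated overnight at 37 deg C, then exposed to compounds overnight at 37 deg C. Blocked degradation read as raised yellow fluorescence (Ex 488/Em 500-530).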
PINK1 modulator = modulators of PINK1 expression; Potency, µM (top dose mostly 76.6 µM), without a hit: at the top dose activation (PINK1 increase), most hits filed as activators; hit rate 0.2% among 410,000; PINK1 immunofluorescence, high-content cytometry, 24 h; active = well fitted activation curve with a large enough effect; inconclusive = small, poorly fitted or top-dose-only effect; cell line not stated here; also: potency is read from the fitted curve at half-maximal effect; % of control where 0% means no effect; nearly all actives have a fitted effect of over 65% in size
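PINK1 protein level read as immunofluorescence by microplate cytometer in a fixed, stained stable cell line after 24 h exposure to five compound concentrations, with CCCP as control.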
TRPML1 blocker = human mucolipin-1 channel inhibition | Q9GZU1 | TRPML1-inducible cells, Ca2+ dye fluorescence, FDSS; stronger effect = lower value; inhibition of EC80 agonist-evoked calcium signal | activity change, negative = inhibition, % (concentration not given with the values) | hit rate 0.02% among 390,000 | AID 624415; in the data active = activity change below about -50%; inconclusive = between about -30% and that limit;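 also: stimulus is agonist 54-4 at its EC80 concentration; % is scaled to controls: 0 for no effect and ±100 for the full control effect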
Target sequence (Q9GZU1 whole entry, looked up): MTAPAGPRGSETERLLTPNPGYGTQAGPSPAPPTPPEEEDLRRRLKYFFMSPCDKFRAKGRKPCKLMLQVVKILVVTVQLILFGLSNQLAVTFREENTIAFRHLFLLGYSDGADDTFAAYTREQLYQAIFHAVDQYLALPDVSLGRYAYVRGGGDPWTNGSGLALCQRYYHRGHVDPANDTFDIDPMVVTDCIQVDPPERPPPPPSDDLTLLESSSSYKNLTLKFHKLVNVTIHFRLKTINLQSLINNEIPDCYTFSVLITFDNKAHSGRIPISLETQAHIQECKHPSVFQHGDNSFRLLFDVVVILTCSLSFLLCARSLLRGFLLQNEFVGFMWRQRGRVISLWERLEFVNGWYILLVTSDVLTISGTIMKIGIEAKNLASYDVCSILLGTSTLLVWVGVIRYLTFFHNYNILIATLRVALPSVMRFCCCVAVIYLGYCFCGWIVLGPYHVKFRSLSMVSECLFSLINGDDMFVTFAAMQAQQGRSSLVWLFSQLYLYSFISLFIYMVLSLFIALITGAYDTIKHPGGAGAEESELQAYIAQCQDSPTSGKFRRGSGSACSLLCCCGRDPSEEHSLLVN
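Calcium fluorescence in TRPML1-DL cells induced overnight with Tet: a 110 s read after compound pin addition, then a 110 s antagonist read after challenge with 54-4 at 4 uM final (EC80).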
TRPML1 agonist = agonists of human TRPML1 channel; Q9GZU1; hit rate 0.12% among 410,000; TRPML1-expressing cells, Ca2+ dye fluorescence, FDSS; activation, % (concentration not given with the values); in the data active = activation above about 50%; inconclusive = mostly about 30% to 49%; also: 0% is about no effect
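Cells: TRPML1-DL, 1X Tet inducer, ~16 h at 37 degrees C/5% CO2. Dye: ABD Ca8 no-wash + quencher, 45-90 min RT. Read: 10 s baseline, compound add, 110 s agonist phase; 54-4 EC80 (4uM final), 110 s antagonist phase.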
Vif-A3G inh = Vif-A3G binding inhibition; Q9HC16; HeLa A3G-eYFP + Vif (tagged APOBEC3G with the HIV-1 protein that degrades it), YFP fluorescence, overnight; Potency, µM (titrated, usually from 46.1 µM), for inactives: at the highest dose activity, negative = active, hits mostly inhibitors; hit rate 0.076% among 410,000; also: potency is read from the fitted curve at half-maximal effect; % is scaled to controls: 0 for no effect and ±100 for the full control effect; nearly all actives have a fitted effect of over 60% in size
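Read-out is eYFP fluorescence (Ex 488/Em 500-530) from Vif-expressing HeLa A3G-eYFP cells; more signal means A3G escaped Vif-mediated degradation. Cells plated overnight, compound pinned in, incubated overnight at 37 deg C.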
Starred values were filed as active, the others as inactive; i = inactive; ? = inconclusive; . = no result given; [ ] = another dose, or the depositor's remark. Unless noted, calls follow the shape of the dose curve; as a rule, active = well fitted curve in the direction sought with a large enough effect; inconclusive = small, poorly fitted or top-dose-only effect, or another doubt; inactive = no such curve, though single readings can be large; an effect the other way counts as inactive or inconclusive.

SMILES	Vif-A3F inh	PINK1 modulator	TRPML1 blocker	TRPML1 agonist	Vif-A3G inh
CC(C)c1ccc(NC(=S)Nc2ccc(OC(F)(F)F)cc2)cc1	17.7%	-0.5%	-19.1	0.5	-3.9%
CN1C(=O)c2cccc3c(Cl)ccc(c23)C1=O	0.0%	-1.5%[38.3 µM]	2.2	-0.4	2.2%
O=[N+]([O-])c1ccc(N/N=C\c2cccn2-c2ccccc2)nc1	?	-3.1%	5.3	10.3	11.2µM*
Cc1cccn2c(=O)c(/C=C(\C#N)C(N)=O)c(Oc3ccccc3)nc12	-4.0%	2.0%	-21.5	-0.9	-0.5%
COc1ccccc1OCC(=O)N/N=C/C=C/c1ccc([N+](=O)[O-])o1	10µM*	?	-13.4	2.3	?
N#Cc1cc(C(=O)c2cc(Br)ccc2O)cn(C2CCCCC2)c1=O	-1.1%	22.4µM*	5.4	1.4	-0.8%
CCn1c(CNC(=O)c2ccc(OC)cc2)nnc1SCC(=O)Nc1ccc(C)cc1	1.5%	2.4%	9.6	-1.1	-2.1%
Cn1c(N)c(C(=O)COC(=O)c2cc(S(=O)(=O)N3CCOCC3)ccc2F)c(=O)n(C)c1=O	1.7%	-2.8%	23.2	0.2	-4.9%
Cc1cc(C(=O)N/N=C/c2ccncc2)c(C)o1	9.9%	-1.0%	59.1	0.4	0.9%
COc1cccc(C(C)(O)c2nc(-c3cnn(C)c3)cs2)c1 (centres undefined)	.	2.2%	.	-0.5	1.2%
N#CC1(NC(=O)COc2cccnc2[N+](=O)[O-])CCCCC1	2.3%	-1.0%	-7.8	0.3	-1.9%
CC1CCN(C2=C(NS(=O)(=O)c3ccc(Br)cc3)C(=O)c3ccccc3C2=O)CC1	4.4%	21.4%	-11.3	-0.2	4.3%
Cc1nn2c(NCc3ccccn3)cc(C(C)(C)C)nc2c1-c1ccccc1	0.0%	17.8µM*	8.9	1.4	-4.4%
COc1cccc(N2CCN(Cc3nc4scc(-c5ccccc5)c4c(=O)[nH]3)CC2)c1	-19.5%	1.8%	-18.1	1.1	8.91µM*
CCCC[n+]1c(/C=C/c2c(OC)cc(OC)cc2OC)ccc2ccccc21	.	5.62µM*	.	14.9	?
COC(=O)c1ccc(Cl)cc1NC(=O)N1CC=C(c2c[nH]c3ccccc23)CC1	22.4µM*	0.3%	0.5	3.8	?
COC(=O)CC1=C(C(=O)OC)[C@@H](c2ccccc2[N+](=O)[O-])C(C#N)=C(N)O1	-18.8%	0.1%	19.8	-0.3	-0.5%
Cc1ccc2c(c1)C1CN(C)CCC1N2S(=O)(=O)c1ccccc1F (centres undefined)	0.0%	0.5%	12.0	1.6	0.6%
CCN(CC)c1ccc2cc(-c3nc4ccccc4[nH]3)c(=O)oc2c1	-348.7%	?	?	96.6*	?
N#Cc1cc(C(=O)c2ccccc2OCC(=O)Nc2ccccc2Cl)cn(C2CCCCC2)c1=O	-2.5%	-0.2%	-2.9	-0.4	0.2%
Cc1ccc(S(=O)(=O)NC(C)(C)CN2CCC(Cc3ccccc3)CC2)cc1	-6.2%	39.8µM*	4.1	0.7	1.2%
Nc1ccccc1C=C1Cc2ccccc2C1=O	6.31µM*	-1.1%	2.9	4.3	?
CCN(CC)S(=O)(=O)c1ccc(N2CCN(CCOc3ccc(OC)cc3)CC2)nc1	11.2%	-2.2%	8.4	-0.2	-1.7%
O=C1C(=Cc2ccccc2[N+](=O)[O-])Cc2ccccc21	12.6µM*	2.0%	-6.9	-0.1	?
CN(C)c1ccc(/C=C\C=C/c2ccnc3ccccc23)cc1	.	11.2µM*	.	-0.3	8.0%
SMILES	Vif-A3F inh	PINK1 modulator	TRPML1 blocker	TRPML1 agonist	Vif-A3G inh
CCCCNc1c(-c2ccc(OC)c(SC3CCCCC3)c2)nc2ccc(C)cn12	?	?	31.4	1.1	-19.6%
CCCN(CCC)CCCNC(=O)C1CCN(c2nc3ccc(CC)cc3s2)CC1	-0.4%	1.4%	17.2	1.1	-19.5%
CCOc1cc(/C=C/C(=O)N(CC)CC(=O)NCc2cccs2)cc(Cl)c1OC	-7.6%	0.1%	-18.0	2.5	-4.0%
O=C1C(NS(=O)(=O)c2ccc(Br)cc2)=C(N2CCCCC2)C(=O)c2ccccc21	-2.4%	4.3%	-19.5	76.4*	2.8%
Cc1ccc2nccc(/C=C/c3ccc(N(C)C)cc3)c2c1	.	.	.	22.3	3.55µM*
CCc1ccc(NC(=O)c2sc3nc(C)c(C(=O)Nc4ccc(C)cc4C)c(-c4ccco4)c3c2N)cc1	12.6µM*	14.1%	0.3	1.3	-30.0%
CCCCOc1nc2ccccc2nc1NS(=O)(=O)c1ccc(F)cc1	10µM*	-0.2%	-0.7	1.0	-25.0%
COc1ccc(S(=O)(=O)N(C)C[C@@H]2Oc3c(NS(C)(=O)=O)cccc3C(=O)N([C@@H](C)CO)C[C@H]2C)cc1	4.2%	-0.8%	-1.6	0.1	-0.7%
COc1ccc(-c2nc3cnc(N4CCNCC4)nc3n(CCC#N)c2=O)cc1	.	-0.3%	.	.	.
CN(C)c1ccc(/C=C/c2ccnc3ccccc23)cc1O	.	3.1%	.	23.9	11.2µM*
COc1cc(/C=C(\C#N)C(=O)NCC2CCCO2)ccc1OCCC(C)C (centres undefined)	2.6%	5.7%	-18.8	52.4*	2.7%
CCCCC(=O)NS(=O)(=O)c1ccc(N=NN(CC)CC)cc1	8.3%	0.6%	7.3	0.4	-2.4%
Cc1cn2c(N)c(C=C3C=C(Cl)C(=O)C(Cl)=C3)c(=O)nc2s1	10µM*	?	-0.7	?	-10.5%
FC(F)(F)Oc1ccc(NC(=S)Nc2ccc(OC(F)(F)F)cc2)cc1	2.7%	15.8µM*	-25.2	1.8	3.9%
O=C(C[C@@H]1C/C=C\C[C@@H](Cc2ccc(F)cc2)C(=O)OCCNC1=O)N[C@H](CO)Cc1ccccc1	-6.6%	0.4%	4.6	-1.0	1.1%
COc1cc(C2=NOC(C(=O)NCc3ccco3)C2)cc(OC)c1OC (centres undefined)	-9.4%	11.2µM*	-3.2	0.0	?
COc1ccc(C(=O)O/N=C/c2ccc(S(=O)(=O)c3ccc(Cl)cc3)nc2)cc1	-10.4%	6.0%	-4.1	0.7	-0.6%
COc1cccc(/C=N/NC(=O)c2cc3c(OC)cccc3[nH]2)c1O	-0.1%	39.8µM*	42.7	0.0	-7.0%
COc1cc(OC)c(-c2c3cc(O)c(=O)cc-3oc3cc(O)c(O)cc23)cc1OC	?	7.0%	-9.6	111.8*	6.7%
Cc1c(N=N/C(C(=O)Nc2ccccc2)=C(/O)c2ccccc2)c(=O)n(-c2ccccc2)n1C	10µM*	2.3%	6.5	12.1	-3.4%
Cn1c(=O)c2[nH]c(N3CCCCC3)nc2n(C)c1=O	12.2%	3.8%	-3.6	60.1*	-123.5%
Fc1ccccc1Nc1nc2ccccc2n2nnnc12	25.1µM*	11.2%	4.1	-1.0	-27.2%
